A selection: hits, their analogues and other compounds. The true share with any hit is near 2.8%.
GLP1R ag = agonists of human GLP-1 receptor | P43220 | HEK293 GLP-1R CRE-luciferase, luminescence, 4-6 h; cells express a hypersensitive GLP-1R form | 380,000 compounds, 0.007% hits | AID 624172 | Potency, µM (doses to about 45.6 µM), for inactives: top-dose activation, actives largely listed as activators; note: potency is the fitted concentration of half-maximal effect; % of control where 0% means no effect
KCNH2 WT inh = blocks the wildtype human KCNH2 potassium channel; Q12809; U2OS, BacMam KCNH2, thallium flux FluxOr; stronger effect = lower value; activity change, % at 1.84 µM; 340,000 compounds, 0.37% hits; AID 720551;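 active = maximum activity change below -70%; inconclusive = maximum activity change between -70% and -50%; inactive = maximum activity change above -50%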; note: % is set by controls: 0 for no effect and ±100 for the full control effect
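U2OS cells transduced with wild-type KCNH2 virus are loaded with FluxOr dye for 45 min, and thallium flux is measured in kinetic reads before and after stimulation buffer. Rate constants are normalized to DMSO controls.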
GLP1R cytotox = cytotoxicity counter-screen for GLP-1 receptor inverse agonists; 410,000 compounds, 0.13% hits; AID 624418; Potency, µM (series often up to 38.3 µM), without a hit: top-dose activity change, negative = inhibition, usual class: inhibitors; HEK293 cAMP-luciferase reporter cells, luminescence, 24 h;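 note: loss of luciferase light is scored as toxicity; potency is the fitted concentration of half-maximal effect; % is set by controls: 0 for no effect and ±100 for the full control effect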
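Quantitative HTS format, 1536 wells, 200 cells/uL seeded. Compounds: 23 nL, 24 h, 37 °C. Detection: luciferase reagent, luminescence at 12 min RT; decreased signal taken as cytotoxic.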
KCNH2 3.1 block = blocks the human KCNH2 3.1 channel isoform | U2OS KCNH2 3.1, thallium flux FluxOr; stronger effect = lower value | activity change, % (tested at about 1.8 µM) | 340,000 compounds, 0.95% hits;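 active = maximum activity change below -70%; inconclusive = maximum activity change from -70% to -50%; inactive = maximum activity change above -50%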;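 note: thallium influx rate constant from kinetic fluorescence after stimulation buffer; % is set by controls: 0 for no effect and ±100 for the full control effect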
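FluxOr-based Tl+ influx in U2OS cells transduced with KCNH2 3.1 virus; rate constants normalized to DMSO controls.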
GLS inh = glutaminase GLS (human) inhibition. O94925. GLS enzymatic activity, qHTS titration. Potency, µM (series often up to 45.5 µM), for the others: top-dose activity change, negative = inhibition, usual class: inhibitors. 410,000 compounds, 0.21% hits; note: potency is the fitted concentration of half-maximal effect; % is set by controls: 0 for no effect and ±100 for the full control effect
Target sequence (O94925 whole entry, looked up): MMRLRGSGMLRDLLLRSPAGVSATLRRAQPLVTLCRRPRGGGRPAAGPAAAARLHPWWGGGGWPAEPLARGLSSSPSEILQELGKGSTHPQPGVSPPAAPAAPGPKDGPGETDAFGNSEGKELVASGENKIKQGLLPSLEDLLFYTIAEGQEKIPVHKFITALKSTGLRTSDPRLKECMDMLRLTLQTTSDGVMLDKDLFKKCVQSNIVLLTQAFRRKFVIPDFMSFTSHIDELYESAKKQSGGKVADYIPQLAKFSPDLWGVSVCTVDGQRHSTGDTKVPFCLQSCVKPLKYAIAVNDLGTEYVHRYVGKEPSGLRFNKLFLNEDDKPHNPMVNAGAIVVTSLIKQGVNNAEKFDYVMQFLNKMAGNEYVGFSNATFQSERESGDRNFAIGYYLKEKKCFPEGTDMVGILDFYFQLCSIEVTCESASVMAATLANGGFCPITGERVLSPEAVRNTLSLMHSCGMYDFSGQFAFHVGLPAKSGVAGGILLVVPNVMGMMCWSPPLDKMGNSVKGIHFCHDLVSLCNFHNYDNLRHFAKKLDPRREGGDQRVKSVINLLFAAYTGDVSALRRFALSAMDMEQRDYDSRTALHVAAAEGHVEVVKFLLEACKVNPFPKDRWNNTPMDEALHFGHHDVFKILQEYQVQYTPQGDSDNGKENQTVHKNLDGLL
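hKGA; 45 mM KH2PO4 pH 8.2 + 0.02% Tween-20; cpd via pin tool; 1 mM Gln soln; GluOx/HRP/Amplex Red; RT 30 min; fluor. t0 & final.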
GLP1R inv ag = acts as inverse agonist at human GLP-1 receptor. 410,000 compounds, 1.6% hits. Potency, µM (doses to about 38.3 µM), without a hit: at the highest dose activity change, negative = inhibition, actives largely listed as inhibitors. HEK293 GLP-1R CRE-luciferase, luminescence, 24 h; GLP-1R form is constitutively active; note: potency is the fitted concentration of half-maximal effect; % is set by controls: 0 for no effect and ±100 for the full control effect; nearly all actives have a fitted effect of over 55% in size
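Luminescence readout: a drop in cAMP-driven luciferase signal flags inverse agonism at a constitutively active GLP-1R stably expressed in HEK293. Compound exposure lasted 24 hr at 37 deg C, 5% CO2.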
* marks the source's active call; other numbers are inactive results; ? = inconclusive; . = no result given; ! = not confirmed by another sample; [ ] = remark or other dose. Unless noted, calls come from the whole dose curve; as a rule, active = well fitted curve in the direction sought with a large enough effect; inconclusive = small, poorly fitted or top-dose-only effect, or another doubt; inactive = no such curve, though single readings can be large; an effect the other way counts as inactive or inconclusive.

SMILES	GLP1R ag	KCNH2 WT inh	GLP1R cytotox	KCNH2 3.1 block	GLS inh	GLP1R inv ag
Cc1ccnc(NC(=O)c2ccc(OCC3CCCO3)cc2)c1 (configuration not stated)	-5.2%	2.9	-12.7%	-16.4	3.5%	5.62µM*
CCOc1ccc(C(=O)NC(=S)N2CCN(c3ccc(C(F)(F)F)cc3[N+](=O)[O-])CC2)cc1	-3.8%	?	-2.3%	-70.4*	2.3%	18.7%
Cc1ccc2c(Cl)c(C)c(N3CCCCC3)nc2n1	18.3%	0.3	?	-0.4	3.7%	7.08µM*
Cc1ccc(NC(=O)C2CCN(c3ncnc4sc(C)c(C)c34)CC2)cc1S(=O)(=O)N(C)C	5.6%	1.1	-5.8%	-15.8	7.1%	?
Cc1ccc(N2C(=O)N3[C@H](c4ccc(F)cc4)[C@@H]4C(=O)N(C5CCCCC5)C(=O)[C@@H]4[C@]3(C)C2=O)cc1	-3.2%	10.4	-31.3%	24.7	-4.8%	10µM*
COc1ccc(-c2nc3n(n2)C(c2ccccc2OC)C(C(=O)Nc2cccnc2)=C(C)N3)cc1 (configuration not stated)	.	.	-2.4%	.	12.4%	14.3%
CCCCNC(=O)CNC(=S)N(Cc1ccccc1)Cc1cccs1	11.2%	-0.2	2.3%	-17.3	1.4%	5.01µM*
COC(=O)C1=C(C)N(Cc2ccccc2)C(=NCCc2cccnc2)N[C@H]1c1ccccc1	-3.4%	18.7	0.0%	-40.1	5.1%	-19.7%
Cc1cc(Nc2cccc(C)c2C)n2cnnc2n1	.	.	-1.4%	.	-1.5%	2.3%
Clc1ccc(-c2nc3ccccn3c2CN2CCCCC2)cc1	9.2%	.	?	11.8	7.5%	10µM*
COc1ccc(C)cc1N(C(=O)CNC(=O)c1ccco1)C(C(=O)NCC1CCCO1)c1ccccc1 (configuration not stated)	0.3%	-10.3	-3.9%	-3.3	-8.6%	12.7%
CCCOc1ccc(NC(=O)CC2C(=O)N(CC)C(=S)N2CCCN2CCN(Cc3ccccc3)CC2)cc1 (configuration not stated)	-2.6%	1.8	?	6.3	-5.2%	7.08µM*
COc1ccc(C2CC(c3ccccc3)=NN2C(=O)COC(=O)c2cnc(Cl)c(Cl)c2)cc1 (configuration not stated)	-15.8%	-1.7	-11.2%	-0.1	-3.8%	28.3%
CC1(c2ccc(O)cc2)NC(=O)N(c2ccccc2)N1 (configuration not stated)	3.3%	-6.5	-9.0%	9.8	?	3.16µM*
CSc1ccccc1NS(=O)(=O)c1cccc2nonc12	-4.0%	-15.9	0.1%	-7.0	10.5%	?
CCN1C(=O)C(CC(=O)NCCc2ccccc2)N(NC(=O)c2ccc(Br)cc2)C1=S (configuration not stated)	-1.8%	2.7	-8.6%	4.2	-1.5%	10µM*
CCOc1ccc(-n2nc3ccc(NC(=O)COc4ccccc4C)cc3n2)cc1	.	.	-2.9%	.	0.4%	-10.0%
c1ccc(Cc2noc(CN3CCN(C4CCc5ccccc5C4)CC3)n2)cc1 (configuration not stated)	17.3%	33.6	16.2%	-126.9*	-6.2%	?
CC(=O)c1cccc(OCC(O)CNCCc2ccc(Cl)cc2)c1 (configuration not stated)	-0.7%	0.9	13.8%	-29.1	-8.2%	-23.8%
O=C(c1ccccc1[N+](=O)[O-])N(CCc1ccccc1)Cc1ccccc1	8.2%	-12.4	1.3%	-6.7	-7.2%	?
Cc1ccc(CNC(=O)Cn2cc(C(=O)c3ccc(Cl)cc3)c(=O)c3ccc(C)nc32)cc1	.	.	0.6%	.	-2.1%	-0.2%
CC#CC[C@@H](C)[C@@H](O)/C=C/[C@H]1[C@H]2c3cccc(CCCC(=O)O)c3O[C@H]2C[C@@H]1O	1.3%	.	.	.	12.7%	.
CC(CN1CCOCC1)OC(=O)c1ccc2c(c1)OCCO2 (configuration not stated)	-1.2%	-261.6*	-12.9%	19.7	-9.0%	18.0%
CCN(CC)S(=O)(=O)c1ccc2c(c1)nc(CN(C)C(=O)c1cccc(Cl)c1)n2C	.	.	-0.3%	.	3.2%	13.4%
COC(=O)c1ccc(Nc2ncnc3c2nc2n3CCCC2)cc1	.	.	4.2%	.	-14.3%	-1.0%
SMILES	GLP1R ag	KCNH2 WT inh	GLP1R cytotox	KCNH2 3.1 block	GLS inh	GLP1R inv ag
Cc1ccc(C(C)C)c(OCC(=O)Nc2ccc3c(c2)nc(CN2CCCC2)n3C)c1	10.6%	18.6	?	-2.6	7.7%	10µM*
CC(C)NC(=O)Nc1ccc2c(c1)C(=O)N([C@H](C)CO)C[C@H](C)[C@@H](CN(C)Cc1ccc3c(c1)OCO3)OCCCC[C@@H](C)O2	10.4%	2.6	1.4%	13.8	3.7%	10.7%
Cn1c(=O)c2sccc2n(Cc2ccccc2)c1=O	0.6%	-1.5	-3.4%	-72.9*	4.0%	30.7%
COc1cccc(N2CCN(C(=O)c3cc4c(=O)n(Cc5ccco5)ccc4nc3C)CC2)c1	.	.	3.5%	.	7.9%	6.2%
COc1cc(C(=O)NCc2nc(C)cs2)ccc1OC1CCN(C(C)=O)CC1	-2.3%	-2.0	5.6%	-76.4*	4.3%	25.2%
O=C(O)c1cc2c(cc1NC(=O)c1ccccc1OC(F)F)OCCCO2	0.5%	25.6	-1.2%	-15.2	11.9%	-4.5%
COc1ccc(OC)c(NC(=O)CSCc2cnn(-c3ccccc3)c2-n2cccc2)c1	9.0%	-6.2	-3.2%	9.4	-13.3%	11.2µM*
Cc1ccc(CCNC(=O)c2c(C)nn(-c3ccc(F)cc3)c2-n2cccc2)cc1	24.5%	.	-23.2%	.	6.6%	6.31µM*
CCN(CC(=O)NC(=O)NCc1ccco1)Cc1ccccc1	15.5%	-0.2	-3.3%	-8.9	0.8%	-25.1%
COc1ccc(N(CC(=O)NCc2ccccc2)S(=O)(=O)c2c(C)noc2C)cc1	16.7%	1.2	8.9%	11.6	-0.3%	0.7%
CC(=O)N1CCc2cc(Br)cc(S(=O)(=O)N3CCN(c4cccc(C)c4)C(C)C3)c21 (configuration not stated)	.	.	-1.5%	.	10.3%	7.6%
Cc1nc2ccccc2nc1N1CCCCC1	2.9%	-3.9	6.5%	0.4	8.4%	-12.4%
Cc1oc(-c2cccc(Cl)c2)nc1Cn1c(SCc2ccc(F)cc2)nc2cccnc21	.	.	7.4%	.	-1.8%	0.7%
COC(=O)c1sccc1S(=O)(=O)N(CC(=O)Nc1cc(C)ccc1C)c1ccc(C)c(C)c1	.	.	-4.6%	.	3.9%	12.6µM*
CN(C)CCCN(C(=O)/C=C/c1cccs1)c1nc2c(F)cccc2s1	-0.9%	-44.5	?	-116.6*	-14.1%	-54.4%
